Test results: PubChem BioAssay (EPA / NIEHS)
The source made the active and inactive calls. The calls were made as follows: active = hit-call score of the fitted dose curve at least 0.9, where 1 is the maximum; inactive = score below 0.9.

Experiments:
[1] = ATG_CMV_CIS: Attagene CIS-FACTORIAL HepG2 Assay for human CMV (Internal Marker) (AID 2282928); conditions: HepG2 CMV promoter reporter, transcription factor profiling; actives raise or lower the signal;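 also: endpoint acts as a background internal control marker rather than a target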
Summary of the method: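 Fluorescence intensity of RT-PCR-derived reporter fragments, resolved by capillary electrophoresis, gives the signal. HepG2 liver cells bearing transfected cis-element reporters were treated 24 h; activity in either direction was fit relative to DMSO-treated controls.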

[2] = ATG_DR4_LXR_CIS: Attagene CIS-FACTORIAL HepG2 Assay for human Liver X Receptor (LXR), DR4 submotif (AID 2282929); conditions: HepG2 Attagene DR4 cis-reporter, mRNA transcription; actives raise or lower the signal
Summary of the method: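 Transiently transfected HepG2 liver cells; cis-regulated reporters; 24 h dosing. RT-PCR plus CE read-out of reporter mRNA. DMSO baseline, bidirectional curve fitting.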

[3] = target: Aryl hydrocarbon receptor (Homo sapiens) (UniProt P35869); assay: ATG_Ahr_CIS: Attagene CIS-FACTORIAL HepG2 Assay for human Aryl Hydrocarbon Receptor (Ahr) (AID 2282930); conditions: HepG2 AhR cis-factorial reporter transcription; actives raise or lower the signal
Summary of the method: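 Transient MRTU transfection of HepG2 → 24 h compound exposure → total RNA, oligo(dT) RT → PCR, 6-FAM extension, HpaI cut → CE fluorescence. DMSO = baseline; bidirectional curve fit.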

[4] = ATG_AP_1_CIS: Attagene CIS-FACTORIAL HepG2 Assay for human Activator Protein 1 (AP-1) (AID 2282931); conditions: HepG2 Attagene cis-factorial AP-1 reporter mRNA; actives raise or lower the signal
Summary of the method: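 We transfected HepG2 cells transiently with a set of cis-regulated reporter transcription units, dosed them for 24 h, and quantified reporter mRNA via RT-PCR and capillary electrophoresis, scoring gain or loss of signal relative to DMSO.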

[5] = ATG_AP_2_CIS: Attagene CIS-FACTORIAL HepG2 Assay for human Activator Protein 2 (AP-2) (AID 2282932); conditions: HepG2 AP-2 cis-reporter, Attagene transcription factor profiling; actives raise or lower the signal
Summary of the method: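 Transiently transfected HepG2 cells are exposed to chemical for 24 h. Reporter transcripts are then measured as fluorescence following RT-PCR and capillary separation, and gain- or loss-of-signal is fitted relative to DMSO.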

[6] = ATG_BRE_CIS: Attagene CIS-FACTORIAL HepG2 Assay for human Bone Morphogenetic Protein (BMP) Response Element (BRE) (AID 2282933); conditions: HepG2 BMP response element reporter, Attagene transcription factor profiling; actives raise or lower the signal
Summary of the method: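 After a 24 h chemical treatment, transiently transfected HepG2 cells were lysed for RNA; reporter transcripts were quantified by fluorescent RT-PCR and capillary electrophoresis, normalised to DMSO.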

[7] = target: Retinoic acid receptor alpha (Homo sapiens) (UniProt P10276); assay: ATG_DR5_RAR_CIS: Attagene CIS-FACTORIAL HepG2 Assay for human Retinoic Acid Receptor Alpha (RARE), DR5 submotif (AID 2282934); conditions: HepG2 Attagene cis-factorial RARE DR5 reporter, mRNA; actives raise or lower the signal;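 as to AC50: reporter responds to endogenous RAR alpha beta and gamma in HepG2 not RARA alone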
Summary of the method: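 Transient MRTU transfection of HepG2; 24 h compound treatment; TriZol RNA, oligo(dT) RT, PCR, FAM labelling, capillary electrophoresis. Bidirectional fit vs DMSO. Endogenous TF activity at DR5 RARE.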

[8] = target: Transcription factor E2F1 (Homo sapiens) (UniProt Q01094); assay: ATG_E2F_CIS: Attagene CIS-FACTORIAL HepG2 Assay for human E2F Transcription Factor 1 (AID 2282935); conditions: HepG2 Attagene cis-reporter, E2F reporter RNA transcripts; actives raise or lower the signal
Summary of the method: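 Fluorescent RT-PCR products, digested with HpaI for 2 h at 37 C, are separated by capillary electrophoresis. Source RNA comes from transfected HepG2 cultures treated for 24 h.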

[9] = ATG_E_Box_CIS: Attagene CIS-FACTORIAL HepG2 Assay for human Enhancer Box (E-box) (AID 2282936); conditions: HepG2 E-box cis-reporter transcription, actives raise or lower the signal
Summary of the method: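 Fluorescent reporter fragments separated by capillary electrophoresis gave the signal; mRNA came from HepG2 cells transfected with cis-element reporters and treated 24 h. Curves fitted bidirectionally relative to DMSO controls.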

[10] = ATG_M_61_CIS: Attagene CIS-FACTORIAL HepG2 Assay for M61 Transcription Factor (Internal Marker) (AID 2282937); conditions: HepG2 Attagene CIS-FACTORIAL M61 internal marker reporter; actives raise or lower the signal
Summary of the method: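 Multiplexed reporter mRNA assay, HepG2 human hepatoma cells, 24 h treatment. Signal: FAM-labelled, HpaI-digested RT-PCR fragments by CE. Fit: bidirectional, baseline DMSO.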

[11] = ATG_EGR_CIS: Attagene CIS-FACTORIAL HepG2 Assay for human Early Growth Response 1 (EGR1) (AID 2282938); conditions: HepG2 Attagene CIS-FACTORIAL EGR reporter mRNA; actives raise or lower the signal
Summary of the method: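 Multiplexed cis-reporter system in human hepatoma HepG2 cells, transiently transfected. Cells are dosed for 24 h; reporter transcripts are amplified, fluorescently tagged and sized by capillary electrophoresis, with DMSO as negative control.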

[12] = ATG_M_19_CIS: Attagene CIS-FACTORIAL HepG2 Assay for M19 Transcription Factor (Internal Marker) (AID 2282939); conditions: HepG2 Attagene CIS-FACTORIAL M19 internal marker reporter; actives raise or lower the signal
Summary of the method: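 In this multiplexed cell assay, transiently transfected HepG2 reporter units report endogenous transcription-factor activity; after 24 hours of treatment, labelled reporter cDNA fragments are quantified by capillary electrophoresis and fitted bidirectionally against DMSO.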

[13] = ATG_ERE_CIS: Attagene CIS-FACTORIAL HepG2 Assay for Estrogen Response Element (ERE) (AID 2282940); conditions: HepG2 ERE cis-reporter, Attagene RNA transcript; actives raise or lower the signal
Summary of the method: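 Measuring endogenous transcription factor output, the assay doses transfected HepG2 cells for 24 hours and quantifies reporter transcripts by fluorescent RT-PCR and capillary electrophoresis, with DMSO as baseline.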

[14] = ATG_Ets_CIS: Attagene CIS-FACTORIAL HepG2 Assay for human Erythroblast Transformation Specific (ETS) (AID 2282941); conditions: HepG2 ETS cis-reporter transcription, actives raise or lower the signal
Summary of the method: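 Multiplexed reporter transcript profiling: HepG2, 24 h treatment, total RNA to cDNA, PCR, 6-FAM labelling, HpaI cut, capillary electrophoresis. Gain- or loss-of-signal fitted against DMSO.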

[15] = target: Hepatocyte nuclear factor 3-beta (Homo sapiens) (UniProt Q9Y261); assay: ATG_FoxA2_CIS: Attagene CIS-FACTORIAL HepG2 Assay for human Forkhead box A2 (FOXA2) (AID 2282942); conditions: HepG2 cis-reporter transcription factor activity, 24 h; actives raise or lower the signal
Summary of the method: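 Multiplexed cis-element reporter assay in transiently transfected HepG2. Twenty-four hours post-dosing, RNA was reverse-transcribed, amplified, FAM-labelled, HpaI-digested and separated by CE. Activity gain or loss relative to DMSO.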

[16] = ATG_FoxO_CIS: Attagene CIS-FACTORIAL HepG2 Assay for human Forkhead box O (FoxO) (AID 2282943); conditions: HepG2 Attagene cis-reporter, FoxO element, mRNA; actives raise or lower the signal
Summary of the method: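 HepG2, transient MRTU transfection (cis element, endogenous TFs). Dose 24 h. TriZol RNA → oligo(dT) RT → PCR → 6-FAM primer extension → HpaI cut → CE. Gain/loss vs DMSO.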

[17] = ATG_GATA_CIS: Attagene CIS-FACTORIAL HepG2 Assay for human GATA Binding Protein (AID 2282944); conditions: HepG2 GATA cis-element reporter, Attagene multiplex mRNA; actives raise or lower the signal
Summary of the method: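 Measures endogenous transcription factor-driven reporter mRNA in HepG2 cells transiently carrying cis-regulated constructs. 24 h dosing; RNA via oligo(dT) reverse transcription, PCR, HpaI digestion, capillary electrophoresis; fitted relative to DMSO.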

[18] = ATG_GLI_CIS: Attagene CIS-FACTORIAL HepG2 Assay for human Zinc Finger Protein GLI1 (AID 2282945); conditions: HepG2, Attagene cis-factorial reporter mRNA, GLI element; actives raise or lower the signal
Summary of the method: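 Bidirectional curve fits relative to DMSO, using reporter mRNA levels from RT-PCR plus capillary electrophoresis. Cells were HepG2 transiently carrying cis-regulated reporter constructs, harvested 24 h after dosing.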

[19] = ATG_GRE_CIS: Attagene CIS-FACTORIAL HepG2 Assay for human Glucocorticoid Response Elements (GRE) (AID 2282947); conditions: HepG2 GRE cis-reporter, Attagene multiplex mRNA; actives raise or lower the signal
Summary of the method: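 Multiplexed cis-reporter mRNA induction, HepG2, 24 h post-dose. RT-PCR, FAM-labelled, HpaI-digested amplicons by CE. Bidirectional fit vs DMSO.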

Measured: AC50

Aryl hydrocarbon receptor (Homo sapiens), sequence (P35869 whole entry, looked up): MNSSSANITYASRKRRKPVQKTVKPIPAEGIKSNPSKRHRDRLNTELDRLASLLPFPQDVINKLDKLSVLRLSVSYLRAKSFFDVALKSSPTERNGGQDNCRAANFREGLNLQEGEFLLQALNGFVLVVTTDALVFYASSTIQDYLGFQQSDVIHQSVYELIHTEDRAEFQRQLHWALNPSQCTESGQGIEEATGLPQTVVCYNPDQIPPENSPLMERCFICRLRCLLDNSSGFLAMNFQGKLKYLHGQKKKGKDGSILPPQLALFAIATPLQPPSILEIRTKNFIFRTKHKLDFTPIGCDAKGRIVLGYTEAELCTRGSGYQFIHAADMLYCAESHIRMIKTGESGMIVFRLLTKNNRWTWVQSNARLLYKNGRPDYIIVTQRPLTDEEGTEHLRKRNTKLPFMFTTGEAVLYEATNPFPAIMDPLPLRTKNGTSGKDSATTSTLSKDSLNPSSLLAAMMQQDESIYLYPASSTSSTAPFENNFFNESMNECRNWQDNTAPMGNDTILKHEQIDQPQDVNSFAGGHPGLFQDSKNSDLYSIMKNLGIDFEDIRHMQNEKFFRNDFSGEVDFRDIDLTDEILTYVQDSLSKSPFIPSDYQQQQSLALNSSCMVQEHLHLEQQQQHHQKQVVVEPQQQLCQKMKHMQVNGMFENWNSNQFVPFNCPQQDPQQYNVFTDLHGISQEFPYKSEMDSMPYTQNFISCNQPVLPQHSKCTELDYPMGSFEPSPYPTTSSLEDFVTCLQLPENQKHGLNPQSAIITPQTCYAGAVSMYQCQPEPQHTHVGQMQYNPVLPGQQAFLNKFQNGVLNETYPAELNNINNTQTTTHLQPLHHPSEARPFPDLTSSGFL
Hepatocyte nuclear factor 3-beta (Homo sapiens), sequence (Q9Y261 whole entry, looked up): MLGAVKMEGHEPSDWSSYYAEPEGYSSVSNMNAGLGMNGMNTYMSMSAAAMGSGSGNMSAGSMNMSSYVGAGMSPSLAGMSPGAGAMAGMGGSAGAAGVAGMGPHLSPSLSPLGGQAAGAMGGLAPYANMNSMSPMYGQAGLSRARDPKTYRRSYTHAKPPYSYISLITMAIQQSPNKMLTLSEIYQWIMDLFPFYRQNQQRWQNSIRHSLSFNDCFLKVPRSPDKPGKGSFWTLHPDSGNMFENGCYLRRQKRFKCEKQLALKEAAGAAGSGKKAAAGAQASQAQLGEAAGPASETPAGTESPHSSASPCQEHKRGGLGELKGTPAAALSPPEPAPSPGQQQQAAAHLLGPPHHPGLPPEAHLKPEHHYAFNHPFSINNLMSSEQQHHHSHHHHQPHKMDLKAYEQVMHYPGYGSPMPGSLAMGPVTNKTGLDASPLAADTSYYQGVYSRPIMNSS
Retinoic acid receptor alpha (Homo sapiens), sequence (P10276 whole entry, looked up): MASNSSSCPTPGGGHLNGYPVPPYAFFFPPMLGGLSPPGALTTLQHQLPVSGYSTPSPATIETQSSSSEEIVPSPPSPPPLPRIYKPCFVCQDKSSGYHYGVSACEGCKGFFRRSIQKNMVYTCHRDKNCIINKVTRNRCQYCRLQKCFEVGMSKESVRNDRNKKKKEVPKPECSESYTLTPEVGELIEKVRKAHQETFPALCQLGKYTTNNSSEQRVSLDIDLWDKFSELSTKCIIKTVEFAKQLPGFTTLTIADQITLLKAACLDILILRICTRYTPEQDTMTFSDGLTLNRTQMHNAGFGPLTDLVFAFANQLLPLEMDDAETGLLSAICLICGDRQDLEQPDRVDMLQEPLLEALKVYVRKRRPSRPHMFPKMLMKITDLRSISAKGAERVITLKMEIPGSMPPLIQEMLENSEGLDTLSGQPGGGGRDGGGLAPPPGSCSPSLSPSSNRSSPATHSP
Transcription factor E2F1 (Homo sapiens), sequence (Q01094 whole entry, looked up): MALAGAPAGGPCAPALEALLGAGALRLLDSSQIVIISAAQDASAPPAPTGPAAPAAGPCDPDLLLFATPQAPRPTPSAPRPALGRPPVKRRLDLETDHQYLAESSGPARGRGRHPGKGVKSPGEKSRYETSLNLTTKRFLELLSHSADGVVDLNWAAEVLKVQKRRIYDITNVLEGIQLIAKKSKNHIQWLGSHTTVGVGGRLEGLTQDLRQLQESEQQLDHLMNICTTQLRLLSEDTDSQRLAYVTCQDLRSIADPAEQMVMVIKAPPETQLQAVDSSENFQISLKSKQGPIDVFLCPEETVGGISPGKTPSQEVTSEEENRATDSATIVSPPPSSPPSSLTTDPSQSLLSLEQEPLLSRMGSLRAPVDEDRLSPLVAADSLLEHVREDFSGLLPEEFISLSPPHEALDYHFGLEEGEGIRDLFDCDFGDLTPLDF

CC(C)CP(=S)(S)CC(C)C
inactive: all assays above

C[C@]12CC[C@@H](O)C[C@@H]1CC[C@@H]1[C@@H]2CC[C@]2(C)C(=O)CC[C@@H]12
not listed: [13] | [19]
inactive: all other assays above

CCOCn1c(-c2ccc(Cl)cc2)c(C#N)c(Br)c1C(F)(F)F
active: [2] 8.63 µM | [3] 170 µM | [5] 3.76 µM | [6] 1.1 µM | [7] 0.518 µM | [11] 1.83 µM | [14] 60.1 µM | [18] 157 µM | [19] 38.1 µM
inactive: all other assays above

CCCCN(CCCC)C(=S)S
active: [1] 162 µM | [2] 100 µM | [4] 171 µM | [6] 146 µM | [7] 100 µM | [9] 130 µM | [11] 110 µM | [15] 100 µM | [18] 140 µM
inactive: all other assays above

CC(=O)CN(CC(C)=O)N=O
inactive: all assays above

CC(C)(C#N)N=NC(C)(C)C#N
not listed: [15] | [16]
inactive: all other assays above

C=CC(=O)NC(C)(C)CC(C)=O
not listed: [13] | [19]
inactive: all other assays above
